HP1b chromo inh – HTS for Inhibitors of HP1-beta Chromodomain Interactions with Methylated Histone Tails; AlphaScreen HP1-beta / biotin-H3K9me3 peptide binding; Chromobox protein homolog 1 (Homo sapiens), P83916; Potency, µM (series often up to 114 µM), for the others: at the highest dose activity change, negative = inhibition, actives largely listed as inhibitors; 390,000 compounds, 0.56% hits; also: potency is read from the fitted curve at half-maximal effect; nearly all actives have a fitted effect of over 70% in size
Target sequence (P83916 whole entry, looked up): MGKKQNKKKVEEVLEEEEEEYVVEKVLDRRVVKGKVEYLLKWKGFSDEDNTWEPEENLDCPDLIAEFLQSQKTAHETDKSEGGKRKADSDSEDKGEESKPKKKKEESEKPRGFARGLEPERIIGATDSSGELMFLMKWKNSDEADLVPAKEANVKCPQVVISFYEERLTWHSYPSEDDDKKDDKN
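Compound inhibition of the preformed complex between 50 nM HP1-beta and 50 nM biotinylated H3K9me3 peptide was read by AlphaScreen. Buffer was PBS pH 7.4 with 0.01% Tween-20. Incubations ran 30 min at room temperature, with 10 ug/mL donor/acceptor beads.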
PLK1 PBD block – qHTS for Inhibitors of PLK1-PDB (polo-like kinase 1 - polo-box domain): Primary Screen | AID 720504, 2013 | 360,000 compounds, 2.8% hits | Potency, µM, inactives show max response, negative = inhibition, usual class: inhibitors | Serine/threonine-protein kinase PLK1 (Homo sapiens), P53350 | Plk1 PBD binding of FITC phosphopeptide, fluorescence polarization; also: potency is read from the fitted curve at half-maximal effect; series mostly up to about 57 µM; % is scaled to controls: 0 for no effect and ±100 for the full control effect; nearly all actives have a fitted effect of over 65% in size
PI5P4K alpha inh – qHTS for Inhibitors of phosphatidylinositol 5-phosphate 4-kinase (PI5P4K); PI5P4Kalpha enzyme, ADP-Glo luminescence, 60 min; hits give low values; 330,000 compounds, 1.2% hits; max response, %; AID 652105, 2013; Phosphatidylinositol 5-phosphate 4-kinase type-2 alpha (Homo sapiens), P48426; active = max response of -50% or lower; inconclusive = between -30% and -50%; inactive = -30% or higher; also: value at the top dose of about 77 µM; % is scaled to controls: 0 for no effect and ±100 for the full control effect
Target sequence (P48426 whole entry, looked up): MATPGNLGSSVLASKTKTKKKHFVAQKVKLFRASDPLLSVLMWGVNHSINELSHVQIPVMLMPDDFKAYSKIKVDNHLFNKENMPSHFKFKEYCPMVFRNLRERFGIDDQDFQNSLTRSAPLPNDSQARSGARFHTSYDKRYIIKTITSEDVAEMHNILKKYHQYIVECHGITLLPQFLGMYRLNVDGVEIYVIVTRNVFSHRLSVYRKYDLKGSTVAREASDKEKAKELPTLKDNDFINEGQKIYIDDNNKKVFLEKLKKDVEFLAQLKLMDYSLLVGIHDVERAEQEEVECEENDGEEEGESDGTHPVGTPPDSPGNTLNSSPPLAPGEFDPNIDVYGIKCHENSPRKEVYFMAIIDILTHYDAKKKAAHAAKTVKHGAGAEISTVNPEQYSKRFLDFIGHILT
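Reactions run in 0.038 M HEPES pH 7.4, 0.28 mM EGTA, 0.1% CHAPS and 5% DMSO, with PI5P4Kalpha, substrate, compound and 5 microM ATP final, one hour at room temperature. Readout is ADP-Glo luminescence.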
BAZ2B block – qHTS Assay for Inhibitors of BAZ2B; Bromodomain adjacent to zinc finger domain protein 2B (Homo sapiens), Q9UIF8; AlphaScreen BAZ2B-H3K14Ac peptide displacement; Potency, µM (series often up to 114 µM), for the others: at the top dose activity change, negative = inhibition, most hits filed as inhibitors; 360,000 compounds, 4.4% hits; AID 504333, 2011; also: potency is read from the fitted curve at half-maximal effect; % is scaled to controls: 0 for no effect and ±100 for the full control effect; nearly all actives have a fitted effect of over 60% in size
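Compounds, titrated to a top concentration of 110 uM, were incubated 30 min at room temperature with preformed BAZ2B/acetyl-K14 H3 peptide complex (50 nM each). Proximity signal was measured by AlphaScreen after 20 min with beads.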
JMJD2A Tudor – qHTS Assay for Inhibitors of JMJD2A-Tudor Domain | AlphaScreen JMJD2A-Tudor / H3K4me3 peptide binding | Lysine-specific demethylase 4A (Homo sapiens), O75164 | Potency, µM (titrated, usually from 114 µM), for inactives: top-dose activity change, negative = inhibition, usual class: inhibitors | 390,000 compounds, 4.4% hits; also: potency is read from the fitted curve at half-maximal effect; % is scaled to controls: 0 for no effect and ±100 for the full control effect; nearly all actives have a fitted effect of over 50% in size
G9a inh – qHTS Assay for Inhibitors of Histone Lysine Methyltransferase G9a | G9a H3K9 monomethylation, AlphaScreen, 2 h | Potency, µM (highest dose often 102 µM), for inactives: top-dose activity, negative = inhibition, most hits filed as inhibitors | 350,000 compounds, 8.8% hits | AID 504332, 2011; also: potency is read from the fitted curve at half-maximal effect; % is scaled to controls: 0 for no effect and ±100 for the full control effect; nearly all actives have a fitted effect of over 75% in size
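Using a bead-based AlphaScreen, monomethylated H3K9 product from 2 h room-temperature reactions (G9a 20 nM, peptide 500 nM, SAM 20 uM) was detected with 0.5 ug/mL rabbit anti-H3K9me1 antibody.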
* = called active by the depositor; ? = inconclusive; / = not tested or not shown; ! = not active in a repeat; [ ] = remark or other dose. Compounds with a hit are over-represented: about 12% of the library has one in this group of screens. Unless noted, calls follow the shape of the dose curve; as a rule, active = well fitted curve in the direction sought with a large enough effect; inconclusive = small, poorly fitted or top-dose-only effect, or another doubt; inactive = no such curve, though single readings can be large; an effect the other way counts as inactive or inconclusive.

SMILES | HP1b chromo inh | PLK1 PBD block | PI5P4K alpha inh | BAZ2B block | JMJD2A Tudor | G9a inh
COCCNc1nc(-c2ccc(OC)cc2)c(-c2ccc(OC)cc2)s1 | -3% | ? | 4 | 71µM* | ? | ?
COc1cc(Cl)cc2c1Sc1ccccc1/C2=C/CCN(C)C | -18% | -14% | 7 | 45µM* | ? | ?
c1ccc2c(NCCCN3CCOCC3)c3ccccc3nc2c1 | / | / | / | -15% | / | 50µM*
O=C(Nc1ncccc1O)c1cccc(S(=O)(=O)NCc2ccccc2)c1 | 22% | -3% | -4 | ? | -18% | ?
Cc1cc(=O)[nH]c2nnc(SCCC(C)C)n12 | 31% | / | / | 0% | 0% | 10%[59 µM]
CCc1ccc2c(c1)N(C[C@H](C)CN(C)C)c1ccccc1S2 | / | / | / | / | / | 18µM*
CC(C)OC(=O)CC1C(=O)NCCN1C(=S)NC(=O)c1ccccc1 (configuration not stated) | 45% | -5% | 2 | ? | -14% | 32µM*
CC1CCN(c2nc(Cl)nc(Nc3ccc([N+](=O)[O-])cc3)n2)CC1 | -17% | -3% | 11 | ? | ? | 45µM*
Cc1nn(C)c(C(=O)Nc2cccc(Nc3ccccc3)c2)c1[N+](=O)[O-] | / | / | / | 50µM* | / | 45µM*
CC(C)c1ccc(C2NC(=O)c3c(sc4c3CCN(C)C4)N2)cc1 (configuration not stated) | 16% | / | / | -2% | -21% | ?
CCOc1ccc(NC(=O)CSc2nnc(C)n2CC)cc1 | 27% | -2% | 2 | 1% | -11% | /
Clc1cccc(-c2ccc(/C=N/n3cnnc3)o2)c1 | -1% | -4% | / | -9% | -22% | 5%[12.7 µM]
O=C1N=C(N2CCCC2)S/C1=C\c1cn[nH]c1-c1ccccc1 | / | / | / | 8% | / | 3%[59 µM]
CC(=O)Nc1ccc(NC(=O)CCCN2C(=O)C(c3ccccc3)Oc3cccnc32)cc1 (configuration not stated) | / | -2% | 8 | / | / | /
O=C(Cc1ccccc1Cl)Nc1cc(S(=O)(=O)N2CCOCC2)ccc1N1CCOCC1 | 17% | 1% | -7 | 17% | -16% | 3.5µM*
O=C(Nc1ccc2[nH]c(=S)sc2c1)c1ccccc1 | -5% | ? | -68* | -37% | -32% | 5.6µM*
CCN(CC#CCC(O)(c1ccccc1)c1ccccc1)C(C)C | 6% | 27µM* | 1 | -10% | -30%[57.1 µM] | -24%[59 µM]
COc1ccc(S(=O)(=O)NCc2ccc3c(c2)cc(C)n3C)cc1 | -19% | -17% | 0 | -36% | ? | 71µM*
CCCCc1c(O)nc(SCC(=O)O)[nH]c1=O | 53% | -13% | -23 | -4% | 3% | ?
COCCCNC(=S)N1CCN(S(C)(=O)=O)CC1 | 8% | 0% | 4 | 3% | -18% | 29%[59 µM]
COc1ccccc1-c1nc2c(c(SCC(=O)Nc3ccc(C)c(C)c3)n1)Cc1c(CO)cnc(C)c1O2 | -2% | / | / | -21% | -18% | ?
C[C@@H]1CN([C@H](C)CO)S(=O)(=O)c2ccc(C3=CCCCC3)cc2O[C@H]1CN(C)C(=O)Cc1cccnc1 | / | -8% | 5 | / | / | /
COc1ccc(C(=S)N2CCOCC2)cc1OC(=O)c1ccc(C)cc1 | -20% | -16% | -1 | ? | ? | 45µM*
COc1ccccc1NC(=O)CCC(=O)c1ccc(-c2ccccc2)cc1 | -10% | 30µM* | -24 | 5% | 25µM* | -10%[59 µM]
Cc1ccccc1-c1n[nH]c(=S)n1/N=C/C=C/c1ccco1 | -11% | ? | -84* | 45µM* | 18µM* | 2.2µM*
SMILES | HP1b chromo inh | PLK1 PBD block | PI5P4K alpha inh | BAZ2B block | JMJD2A Tudor | G9a inh
O=C(NCc1ccccc1Cl)c1ccc2sc([C@@H]3O[C@H](CO)[C@H](O)[C@H](O)[C@H]3O)nc2c1 | / | -7% | 0 | / | / | /
COC(=O)c1ccc(CS(=O)(=O)c2ccc(C)cc2)o1 | 9% | -18% | -3 | -17% | -19% | ?
CCN(CC)[C@@H](C)CN1c2ccccc2Sc2ccccc21 | / | / | / | / | / | 8.9µM*
COc1cccc(CNS(=O)(=O)c2ccc3[nH]c4c(c3c2)CCCCC4)c1 | ? | / | / | -30%[57.1 µM] | ? | ?
O=C(COC(=O)c1ccco1)Nc1ccc(N2CCOCC2)cc1 | 10% | -9% | 7 | 17% | -14% | 22µM*
CC(C)C(=O)N1c2nc(-c3ccco3)nn2C2(CCCCC2)[C@@H]2CCCC[C@@H]21 | 41% | / | / | ? | -14% | ?
CC(=O)Nc1ccc(C=CC=Cc2cccc([N+](=O)[O-])c2)cc1 | ? | 0% | -16 | / | 79µM* | /
COc1cccc(CNC(=O)c2ccc3c(c2)sc2nc(-c4ccccc4)cn23)c1OC | 44% | / | / | 1% | -7% | -7%[59 µM]
COc1ccc2c(c1)OC(=O)CC2c1ccc2c(c1)OCO2 (configuration not stated) | / | / | / | / | / | -1%
COc1ccc(S(=O)(=O)N(CC(=O)NCCSc2ccccc2)c2ccc(Cl)cc2)cc1 | 18% | / | / | 2% | -2% | -27%[59 µM]
CC(C)c1ccc(NC(=O)C2CCCN(S(=O)(=O)c3ccc4[nH]c(=O)ccc4c3)C2)cc1 (configuration not stated) | 67% | / | / | -3% | 3% | 16%[59 µM]
CCn1ccnc1CN(C)Cc1cn(-c2ccc(C)cc2)nc1-c1cccc(C)c1 | ? | 10% | 1 | 40µM* | ? | 32µM*
C[C@@H]1CCCCO[C@@H](CN(C)C(=O)C2CCCCC2)[C@@H](C)CN([C@H](C)CO)C(=O)c2cc(NC(=O)NC3CCCCC3)ccc2O1 | / | -18% | 2 | / | / | /
O=c1nc(SCc2c(F)cccc2Cl)nc(-c2ccccc2)[nH]1 | 38% | 27µM* | -5 | 0% | 1% | -4%
CCCN1CCN(CC(=O)Nc2nnc(C)s2)CC1 | 13% | -2% | -1 | -29% | -9% | /
CCCN1C(=O)/C(=C2\SC(N3CCCCC3)=NC2=O)c2ccccc21 | -70% | -9% | 2 | 16µM* | 40µM* | 22µM*
Cc1c(NC(=O)CN2CC(C)OC(C)C2)c(=O)n(-c2ccccc2)n1C (configuration not stated) | 56µM*! | -11% | 2 | 20µM* | 11µM*! | 16µM*
COc1ccc(CNC(=O)c2ccc(C(C)(C)C)cc2)cc1 | 17% | -7% | 10 | 0% | -9% | /
Cc1ccc(S(=O)(=O)c2ncccc2[N+](=O)[O-])cc1 | 58% | -25% | -1 | -3% | -12% | 5%
CC(C)C[C@@H](C(=O)NC1CCN(Cc2ccccc2)CC1)N1C(=O)N2CCc3c([nH]c4ccccc34)[C@@]2(C)C1=O | ? | -4% | 6 | ? | 40µM* | ?
COC(=O)c1scc(-c2ccc(C)cc2)c1S(=O)(=O)Nc1ccc(F)cc1F | -6% | / | / | -1% | -14% | 13%[59 µM]
Cc1ccc(Nc2nnc(SCC(=O)Nc3cccc(S(=O)(=O)N4CCCCC4)c3)s2)cc1 | 14% | -18% | 6 | -20% | -28%[57.1 µM] | 40µM*
N#Cc1ccc(S(=O)(=O)N2CCCCC2c2cc(C(=O)N3CCOCC3)no2)cc1 (configuration not stated) | / | -5% | 1 | / | / | /

Screening results deposited in PubChem BioAssay by National Center for Advancing Translational Sciences (NCATS).
